# Measurements reported in ChEMBL document CHEMBL4513216, “Probing the Open Global Health Chemical Diversity Library for Multistage-Active Starting Points for Next-Generation Antimalarials” (ACS Infect Dis, 2020).
# Out of some 68,000 compounds screened, about 2,700 (4%) showed an effect of 50% or more. The list comes from a sample in which strong results are over-represented; it also holds similar structures and randomly drawn compounds.
# Test system: Plasmodium berghei
# Assay: Screen against P. berghei liver stage (PbLuc), transformed with Luciferase, at 2uM
# Assay type: functional, HepG2
# Conditions: tested at 2 uM
row,Compound,INHIBITION [%]
1,CC(=O)N1CCN(C(=O)c2snnc2C)[C@H]2CS(=O)(=O)C[C@H]21,-3.73
2,Nc1cc(N2CCCC2c2cnccn2)ncn1 (centres undefined),30.38
3,Cc1cccc(CN(Cc2ccccn2)Cc2ncc(C(C)(C)C)o2)c1,43.44
4,CN1C(=O)CC(C(=O)O)C12CCN(c1ccc3cccc(Cl)c3n1)CC2 (centres undefined),-1.78
5,c1ccc(-c2noc(C3CCN(CCCn4cncn4)CC3)n2)cc1,57.75
6,O=C(NCc1ccccc1)N1CCn2c(Cn3cccn3)cnc2C1,6.33
7,CCc1nnc2n1CCN(C(=O)c1cc3ccc(C)cc3[nH]1)C2,58.05
8,COc1cccn(CC(=O)N(C)Cc2ccoc2)c1=O,-33.11
9,CCOCC1CN(C(=O)c2cnoc2C)Cc2cn(C)nc21 (centres undefined),-10.98
10,O=C(c1ccccc1)N1CCOC2(CCN(Cc3cccs3)CC2)C1,20.51
11,CCc1cc(C(=O)N2CCc3nc4c(C)csc4c(=O)n3CC2)on1,51.32
12,c1cc(CNCc2ccc3c(c2)CCO3)cc(N2CCOCC2)n1,57.82
13,COC(=O)C(C)(C)NC(=O)c1cnc(Cc2ccc(F)cc2)s1,-32.82
14,COc1cc(NC(=O)c2nc3ccccc3n(C)c2=O)cc(OC)c1,-1.01
15,Cc1cnccc1N1CCCN(C(=O)CCCc2cn[nH]c2)CC1,9.17
16,Cc1ccc(CN2CC[C@H](O)[C@@H](n3ccc(=O)[nH]c3=O)CC2)cc1,29.89
17,CCNc1ncc(C)c(-c2cnn(C)c2)n1,8.26
18,Cc1ccn(CCC(=O)NCCc2ccco2)n1,-0.14
19,N#Cc1ccccc1N1CC2(CCCCN2CC2CC2)CC1=O (centres undefined),-47.71
20,CCc1cc(NC(=O)C2CCCN(C(=O)c3ccncc3)C2)[nH]n1 (centres undefined),-7.81
21,CC1(C)CC(N(Cc2ccccc2)Cc2cccnc2)CC(C)(C)N1,26.52
22,Cc1noc(Cl)c1CCC(=O)N1CCN(Cc2ccncc2)CC1,62.13
23,O=C(CC1CC1)N[C@@H]1CN(Cc2ccco2)C[C@@H]2CCCO[C@@H]21,52.55
24,Cc1ccc(-n2cnnn2)cc1NCC(=O)Nc1cc(F)ccc1F,19.95
25,CCS(=O)(=O)N1CCN(c2cc(-n3cnc(C)c3C)nc(C)n2)CC1,61.28
26,Cc1ccccc1C(C(=O)N(C)CCc1cn[nH]c1)N(C)C (centres undefined),-102.03

row,Compound,INHIBITION [%]
1,O=C1CC(NCc2ccncc2)CN1Cc1cccc(F)c1 (centres undefined),-12.82
2,CC(=O)N(C)Cc1cccc(NC(=O)c2cnn(C)c2C)c1,-7.28
3,Cc1ccc(C(=O)NCCCN(C)S(C)(=O)=O)cc1-n1cccc1,-5.68
4,CCS(=O)(=O)c1ccc2oc([C@H]3CCN(Cc4ccncc4)C3)nc2c1,61.7
5,Cc1c(CN2CCCC(C(=O)Nc3ccccc3)C2)cc(C#N)n1C (centres undefined),9.63
6,CCN(CC1CCOC1)C(=O)c1ccccc1N1CCOCC1 (centres undefined),-45.72
7,Cc1ccc2nc(CSCC(=O)Nc3nnc(C(C)C)s3)cc(=O)n2c1,-3.16
8,COC1CN(C(=O)NC2CCCC2)CCC(=O)N(C)c2ccccc21 (centres undefined),15.96
9,O=C(CCc1cccc(Cl)c1Cl)N1CCOCC1c1ncon1 (centres undefined),58.52
10,O=C(c1cnccn1)N1CCOCC2(CCN(C3CCOCC3)C2)C1 (centres undefined),26.14
11,CN(Cc1noc(C2CC2)n1)C1CCN(Cc2nnc(C3CC3)o2)C1 (centres undefined),51.19
12,c1cnnc(N2CCCC(NCc3cccc4c3OCO4)C2)c1 (centres undefined),-9.98
13,CC(C)CNC(=O)c1ccc2c(=O)n(-c3ccccc3)cnc2c1,43.75
14,O=C(CCNS(=O)(=O)c1ccc(F)cc1)NCc1ccoc1,12.01
15,c1ncn(Cc2nnc(C3CCN(C4CCOCC4)CC3)n2C2CC2)n1,-33.43
16,C[C@@H]1CN(C(=O)c2ccc(Br)cc2F)CC(C(N)=O)O1 (some centres undefined),57.34
17,Cc1ccc(CNC2CC3(CCN(CCO)CC3)c3ccccc32)s1 (centres undefined),47.05
18,O=C(c1ccsc1)N1CCC2(CCN(Cc3ccccn3)C2=O)C1 (centres undefined),57.85
19,CC(=O)N1CCC2(CC1)[C@@H]1CN(Cc3cccnc3)C[C@@H]1C(=O)N2C,35.89
20,CC(=O)NCCC1CCCCN1S(=O)(=O)c1ccc2ccccc2c1 (centres undefined),29.89
21,CC(C)Cc1cc(NC(=O)c2ccc3[nH]nnc3c2)n(C)n1,50.61
22,COC(=O)[C@@H]1Cc2ncn(C(C)C)c2CN1S(=O)(=O)Cc1ccccc1,39.18
23,Cc1nc(C2(O)CCCNCC2)sc1CCOc1ccc(Cl)cc1 (centres undefined),25.23
24,O=C1NCCCCC1NC(=O)N1CCCc2cc(F)ccc21 (centres undefined),-30.43
25,C1CCC(c2nn3c(C4CCCO4)nnc3s2)C1 (centres undefined),79.8
26,CNC(=O)C(C)(C)N1CCC[C@H]1C(=O)NC(C)(C)C,30.4

row,Compound,INHIBITION [%]
1,CC(NCc1ccc(F)cc1)c1ccc2[nH]c(=O)[nH]c2c1 (centres undefined),-32.84
2,O=c1[nH]cnc2c1CCN(S(=O)(=O)c1ccc(Cl)cc1)C2,5.1
3,CCN(Cc1noc(CC(C)C)n1)C[C@]1(O)CCCN2CCCC[C@@H]21,6.33
4,COc1cc(C)c(CN2CCc3nc4ccsc4c(=O)n3CC2)cc1C,36.56
5,CC(C)c1nc(CN(C)C2CCCN(c3cccnn3)C2)no1 (centres undefined),-68.26
6,CO[C@H]1CCN(Cc2cccs2)[C@@H]2CN(Cc3ccncc3)C[C@H]12,-4.92
7,CCOCCCC(=O)Nc1ccc(OCc2noc(C3CC3)n2)cc1,18.09
8,COc1ccccc1C(C)CC(=O)N1CC[C@H](O)C1 (some centres undefined),-22.65
9,CC(C)CC(=O)NCC(O)c1c(F)cccc1F (centres undefined),14.96
10,CC(C)(C)CC(=O)N1C[C@@H]2C[C@@H]1CN2,74.88
11,CCCC(=O)Nc1ccc2c(c1)C1(CCOCC1)CN2CCOC,39.44
12,COCCNC(=O)c1cnc(N(C)C)nc1C,12.85
13,CC[C@@H]1N(Cc2ccc(C)o2)CCC[C@]12CCC(=O)N2CCOC,33.74
14,CC(=O)N1CC2(CCCCN2Cc2ccc(Cl)cc2)Cc2ccccc21 (centres undefined),-31.86
15,Cc1nc(N(Cc2ccncc2)CC2CCCO2)c2ccsc2n1 (centres undefined),-59.39
16,Cc1ccc(NC2CCN(C(=O)CC3CCCO3)CC2)nn1 (centres undefined),-3.38
17,Cc1nc(CC(=O)N2CCC(Nc3cccnn3)CC2)cs1,3.97
18,Cc1nc2c(c(N(C)CC3Cc4ccccc4CN3C)n1)CCNCC2 (centres undefined),57.75
19,COc1ccccc1C(NCc1ccc(SC)cc1)c1nccn1C (centres undefined),16.26
20,COc1ncc(-c2nccn2CCN(C)C)cn1,-37.29
21,O=C(c1ccncc1)N1CCCC1C1CCN(Cc2ccccc2)CC1 (centres undefined),45.82
22,Oc1nc(-c2cnccn2)nc2c1CCN(Cc1ccccn1)C2,19.47
23,CSCC(C)(O)CNC(=O)c1ccc(F)cc1Cl (centres undefined),-29.65
24,O=C(CCc1ccccc1Br)NCC(=O)NCc1ccccc1,-13.34
25,Cc1noc(C(C)C)c1C(=O)N1CCC(n2cccn2)CC1,22.57
26,COCCNC(=O)Nc1ccc(-n2cncn2)c(F)c1,0.26

row,Compound,INHIBITION [%]
1,CC(C)c1noc(OCC(=O)N(C)C(C)C)n1,-6.48
2,COCC(=O)N1CCCCC1c1ccnc(Nc2cnccn2)n1 (centres undefined),11.55
3,NC(=O)c1cc(-n2cc(-c3cccc(C(=O)O)c3)cn2)cs1,29.13
4,CN(C)CCC1CCCCN1Cc1cnc(-c2ccccn2)nc1 (centres undefined),53.12
5,Cc1cc(C)n(CC2CCCN2C(=O)Cc2c(C)noc2C)n1 (centres undefined),51.19
6,CC(C)NC(=O)c1ccc2c(c1)C(c1nc[nH]n1)CN2S(C)(=O)=O (centres undefined),-18.52
7,O=C(c1cccs1)N1CCC(n2nc(-c3ccco3)ccc2=O)CC1,38.1
8,CC1CCN(Cc2c(C(C)C)[nH]c3ncccc23)CC1,-9.61
9,Cc1nnc(N2CC[C@H]3C[C@@H](C(=O)NC4CCCC4)O[C@H]3C2)s1,-21.74
10,CS(=O)(=O)N1CCC[C@H]1c1ncnn1-c1ccc2c(c1)OCO2,-13.17
11,CN(CCc1ccncc1)Cc1nccn1Cc1ccccc1,33.78
12,CCNC(=O)c1cnc(Cc2ccc(F)cc2)s1,6.55
13,O=C(c1ccno1)N1CCO[C@@H]2CC(COCc3ccccn3)C[C@H]21 (some centres undefined),43.24
14,Cc1nn2cc(CCNC(=O)c3cc(C(C)C)no3)nc2s1,11.9
15,CCC(C)NC(=O)c1cccc(CNCc2csc(C(C)C)n2)c1 (centres undefined),-21.15
16,COc1cc(N2CCC3(CCCN(Cc4ccccn4)C3)C2)ncn1 (centres undefined),-21.32
17,Cn1cc(CN2CCCN(C(=O)c3ccc4ccccc4n3)CC2)cn1,30.05
18,Cc1nc(CC(=O)N2CCCCC2Cn2cccn2)cs1 (centres undefined),60.64
19,O=C(Cc1ccc(CO)cc1)N1CCN(c2ccccc2Cl)C(=O)C1,47.76
20,Cc1ncc(C(=O)N2CCCC2(C)C(=O)N2CCOCC2)c(C)n1 (centres undefined),-14.73
21,CC(CCN1CCC(n2cc(CCO)nn2)CC1)c1ccccc1 (centres undefined),30.89
22,Cc1cc(C(=O)N2CCN(CC(O)Cn3cccn3)CC2)c(C)o1 (centres undefined),12.62
23,CCCN1C[C@@H]2CC[C@H]1CN(Cc1ccc(Cn3cccn3)cc1)C2,75.43
24,O=C(C1CCCCN1Cc1nc(-c2ccco2)no1)N1CCCC1 (centres undefined),-113.33
25,CCc1nnc(NC(=O)c2ccc(C3CCCN3CC(C)C)s2)s1 (centres undefined),52.98
26,O=C(NCc1cc[nH]n1)N1CCN(c2ccccc2Cl)CC1,-56.99
